About 9,900 (2.8%) of roughly 350,000 compounds were called active. Not shown: some 15% with an inconclusive outcome. Calls follow the shape of the dose curve; as a rule, active = well fitted activation curve with a large enough effect; inconclusive = small, poorly fitted or top-dose-only effect; inactive = no such curve, though single readings can be large or run the other way. The sample as a whole holds a higher share of actives than the screen did.
Experiment: A quantitative high throughput screen for small molecules that induce DNA re-replication in MCF 10a normal breast cells. Also: nearly all actives have a fitted effect of over 50% in size. As to activity, positive = re-replication: % of control where 0% means no effect.
Conditions: MCF 10A DNA re-replication, Hoechst nuclear intensity, 48 h; series mostly up to 46.1 µM; activity, positive = re-replication: at the top concentration
For `CCOC(=O)C(=Cc1ccccc1OC)C(=O)OCC`, the Potency was 14.6 µM (active).
For `CCCCCOc1ccc(CSC2=NCCN2)cc1[N+](=O)[O-]`, the Potency was 20.6 µM (active).
With `C[C@H](CO)N1C[C@H](C)[C@@H](CN(C)S(=O)(=O)c2ccc(F)cc2)Oc2ccc(NC(=O)CCC(F)(F)F)cc2C1=O` the “activity, positive = re-replication” value was 4.69% (inactive).
With `COc1ccc(Br)cc1CN(C)C(=O)C1CC(=O)N(C2CCCC2)C1` (stereo not given) the “activity, positive = re-replication” value was 1.01% (inactive).
For `Cn1nc(-c2ccccc2)c(CO)c1Sc1ccccc1`, the “activity, positive = re-replication” value was 2.31% (inactive).
With `CCC1=C(C(=O)OC)C(c2cc(OC)ccc2OC)C(C#N)=C(N)O1` (stereo not given) the “activity, positive = re-replication” value was 5.44% (inactive).
For `COc1ccccc1C(=O)NCC(=O)NCCSc1ccc(Br)cc1`, the “activity, positive = re-replication” value was -0.726% (inactive).
With `COc1ccc(C2=NN(C(C)=O)C(c3ccccc3)C2)cc1` (stereo not given) the “activity, positive = re-replication” value was 7.74% (inactive).
With `O=c1nc(NO)ccn1C1CCCO1` (stereo not given) the “activity, positive = re-replication” value was -1.94% (inactive).
With `CC(C)n1c(-c2cccs2)nc2ccccc21` the “activity, positive = re-replication” value was 8.1% (inactive).
With `CC(=O)Nc1ccc(-c2csc(NC=C3C(=O)OC(C)(C)OC3=O)n2)cc1` the “activity, positive = re-replication” value was -2.67% (inactive).
In the case of `COc1ccc2[nH]c3c(c2c1)CCN1C(=O)C(CC(=O)NCCCN(C)C)C[C@H](C(=O)N2CCOCC2)[C@@]31CCC1CCCC1` (stereo not given in full), the “activity, positive = re-replication” value is reported as 10.8% (inactive).
In the case of `O=C(O)c1ccc(S(=O)(=O)c2ccccc2)s1`, the “activity, positive = re-replication” value is reported as -18.7% (inactive).
With `COc1ccc(C(=O)N2CCN(c3ncccn3)CC2)cc1S(=O)(=O)N1CCOCC1` the “activity, positive = re-replication” value was 0.66% (inactive).
In the case of `O=C(CCl)Nc1ccc(Sc2ccc(NC(=O)CCl)cc2)cc1`, the Potency is reported as 6.51 µM (active).
For `COc1ccc(CNC(=O)CN2C(=O)NC3(CCCc4sccc43)C2=O)cc1` (stereo not given), the “activity, positive = re-replication” value was 2.5% (inactive).
In the case of `COc1cccc2cc(S(=O)(=O)c3ccc(C)cc3)/c(=N/NS(=O)(=O)c3ccc(C)cc3)oc12`, the “activity, positive = re-replication” value is reported as 18.1% (inactive).
In the case of `O=C(CN1CCN(c2nc(-c3ccccc3)cs2)CC1)NCc1ccc2c(c1)OCO2`, the Potency is reported as 11.6 µM (active).
In the case of `COC(=O)[C@@]1(C)[C@H]2C(=O)N(Cc3ccccc3)C(=O)[C@H]2[C@H]2CN=C(SCC3CC3)N21`, the “activity, positive = re-replication” value is reported as 8.44% (inactive).
For `CCOC(=O)[C@H]1[C@H]2COc3ccc(C)cc3[C@@H]2N2C(=O)CN(Cc3ccc(F)cc3)C(=O)[C@@]12C`, the “activity, positive = re-replication” value was -2.25% (inactive).
With `CCN(CC)c1ccc(/C=N/Nc2nc(C)cc(C)n2)c(O)c1` the Potency was 18.4 µM (active).
For `Cc1ccc(NC(=S)NC(=O)c2ccc(-c3ccccc3)cc2)cc1`, the “activity, positive = re-replication” value was 12.4% (inactive).
In the case of `COc1cc(C(=O)NCC2(c3ccccc3)CCCC2)ccc1OC(C)C`, the “activity, positive = re-replication” value is reported as 15.2% (inactive).
For `CC(C)Oc1ccc(CC(=O)NNC(=S)Nc2ccc(Br)cc2)cc1`, the Potency was 16.4 µM (active).
For `S=C1SCN(CCN2CCOCC2)CN1Cc1ccccc1`, the “activity, positive = re-replication” value was 5.55% (inactive).
For `O=C(Nc1ccccc1)/C(=C/c1ccc([N+](=O)[O-])cc1)NC(=O)c1ccccc1`, the “activity, positive = re-replication” value was -1.1% (inactive).
With `Cc1cc(C)cc(-c2nnc(SCC(=O)NC3CC3)o2)c1` the “activity, positive = re-replication” value was -7.62% (inactive).
In the case of `Cc1ccc(S(=O)(=O)N2[C@@H](c3ccccc3F)C(C(=O)O)=CC[C@H]2c2ccc(Cl)cc2)cc1`, the Potency is reported as 7.31 µM (active).
In the case of `COc1ccc(CNC(=O)COC(=O)C2=Cc3ccccc3OC2)cc1`, the Potency is reported as 18.4 µM (active).
With `CCOc1ccc(/C=C(/C#N)c2nnc(N3CCOCC3)n2-c2ccccc2)cc1OC` the “activity, positive = re-replication” value was -7.13% (inactive).
For `CCN(C[C@H]1N[C@@](Cc2ccccc2)(C(=O)OC)[C@H]2C(=O)N(Cc3ccccc3)C(=O)[C@@H]12)C(=O)c1ccc(C)cc1`, the “activity, positive = re-replication” value was 13.4% (inactive).
For `Cc1ccc(OC(=O)c2cc3ccccc3o2)cc1`, the “activity, positive = re-replication” value was -4.63% (inactive).
For `O=C(N/N=C/c1ccc(O)c2ccccc12)c1cccnc1`, the “activity, positive = re-replication” value was 18.5% (inactive).
For `COc1cc(SC)ccc1C(=O)NNC(=O)C1COc2ccccc2O1` (stereo not given), the “activity, positive = re-replication” value was 4.21% (inactive).
In the case of `CCOC(=O)c1c(C)oc2cc(Sc3ccccc3)c(O)c(O)c12`, the “activity, positive = re-replication” value is reported as 7.97% (inactive).
With `COc1ccc(C2=NN(C(=O)c3ccccc3C(=O)O)C(c3ccccc3O)C2)cc1` (stereo not given) the “activity, positive = re-replication” value was 5.66% (inactive).
For `NNc1nc2c(Cl)cccc2s1`, the Potency was 16.4 µM (active).
For `CCN(CC(=O)Nc1ccccc1OC)C(=O)CC1CC2CCC1C2` (stereo not given), the “activity, positive = re-replication” value was -1.06% (inactive).
In the case of `CCOc1cc(-c2cc(-c3ccc(OC)cc3)nc(N)c2C#N)ccc1O`, the “activity, positive = re-replication” value is reported as 12.9% (inactive).
In the case of `O=C(COC(=O)CNC(=O)C1CCCCC1)NCc1ccccc1`, the “activity, positive = re-replication” value is reported as -4.63% (inactive).
For `CCN(C(=O)CSc1nnnn1-c1ccc(OC)cc1)C1CCS(=O)(=O)C1` (stereo not given), the “activity, positive = re-replication” value was 5% (inactive).
With `Cc1cccc(NC(=O)CSc2nc3[nH]ncc3c(=O)[nH]2)c1` the “activity, positive = re-replication” value was 1.23% (inactive).
In the case of `Nn1c(SCC(=O)Nc2ccc3c(c2)CCC3)nnc1C1CC1`, the “activity, positive = re-replication” value is reported as -0.587% (inactive).
For `CCOC(=O)N1CCN(C(=O)c2ccc(S(=O)(=O)Nc3cccc(C(F)(F)F)c3)cc2)CC1`, the “activity, positive = re-replication” value was 31.5% (inactive).
In the case of `Cc1cc(Cl)ccc1OCCCC(=O)NCc1ccncc1`, the “activity, positive = re-replication” value is reported as 2.15% (inactive).
For `O=C(N[C@@H](Cc1ccccc1)C(=O)OCc1ccccc1)c1nc[nH]c1C(=O)NC1CCNCC1`, the “activity, positive = re-replication” value was 0.257% (inactive).
For `COc1ccc(Nc2ccc([N+](=O)[O-])cn2)cn1`, the “activity, positive = re-replication” value was -2.54% (inactive).
With `COc1ccc(CCNC(=O)COC(=O)c2cc(=O)c3ccccc3o2)cc1` the “activity, positive = re-replication” value was -1.05% (inactive).
With `CCOC(=O)c1[nH]c2c(c1-c1ccccc1)C(=O)CC(c1ccc(Cl)cc1)C2` (stereo not given) the “activity, positive = re-replication” value was 15.6% (inactive).
For `O=C1c2ccccc2C(=O)N1CCCCCCN1C(=O)c2ccccc2C1=O`, the “activity, positive = re-replication” value was -5.68% (inactive).

From PubChem BioAssay AID624296 (National Center for Advancing Translational Sciences (NCATS), 2012)
Potency is read from the fitted curve at half-maximal effect.
